Results filed as inconclusive are left out. Calls of active or inactive are those of the source. Unless noted, calls come from the whole dose curve; as a rule, active = well fitted curve in the direction sought with a large enough effect in the repeat runs; inconclusive = weak or mixed curves; inactive = no such curve, though single readings can be large; an effect the other way counts as inactive or inconclusive.
Experiments:
[1] = qHTS assay to identify small molecule antagonists of the sonic hedgehog signaling (Shh) pathway (AID 1259369; calls by dose curve; note: nearly all actives have a fitted effect of over 45% in size; note: potency is the fitted concentration of half-maximal effect)
In short: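 NIH/3T3-derived Gli1-Luc reporter cells plated 4 h, dosed with compound, then stimulated with conditioned medium for 24 h at 37 C. Firefly luciferase luminescence read after 30 min with detection reagent at room temperature.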

[2] = qHTS assay to identify small molecule agonists of the androgen receptor (AR) signaling pathway in the presence of an antagonist - cell viability counter screen (AID 1259379);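 note: MDA-kb2 human breast cancer cells carrying an MMTV luciferase reporter; series mostly up to about 92 µM; nearly all actives have a fitted effect of over 25% in size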
In short: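 MDA-kb2 cells (MMTV-luciferase, AR/GR), 3,000/well, 5 h attachment, then 3.0 µM nilutamide (final) and compounds at 15 concentrations. Viability by CellTiter-Fluor fluorescence after 16 h at 37 °C, 0% CO2, in the reporter wells.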

[3] = qHTS assay to identify small molecule antagonists of the estrogen receptor beta (ER-beta) signaling pathway - cell viability counter screen (AID 1259382); note: series mostly up to about 92 µM; nearly all actives have a fitted effect of over 55% in size
In short: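 ER-beta-UAS-bla HEK293T cells in 2% charcoal-stripped FBS medium, treated with compound plus 1 nM 17-beta-estradiol for 16 h at 37C. Viability read by CellTiter-Glo luminescence after 30 min at room temperature in the same wells.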

[4] = target: Estrogen receptor (Homo sapiens) (UniProt P03372); assay: qHTS assay to identify small molecule agonists of the estrogen receptor alpha (ER-alpha) signaling pathway in the presence of an antagonist (AID 1259383; calls by dose curve; note: top concentration of the series differs between compounds; nearly all actives have a fitted effect of over 15% in size)
In short: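 VM7Luc4E2 cells express endogenous full-length ER-alpha with an ERE-luciferase reporter and were hormone-deprived for 5 days. Compounds at 15 concentrations were added with 10.0nM ICI-182,780 for 22hr at 37C. Luminescence was read with ONE-Glo.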

[5] = qHTS assay to identify small molecule agonists or antagonists of the thyroid stimulating hormone receptor (TSHR) signaling pathway - wild type cell line counter screen (AID 1259384; calls by dose curve)
In short: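 Wild-type HEK293 cells were plated 18 h at 37 C/5% CO2, pin-dosed with compound plus Ro20-1724 medium, held 30 min at room temperature, then given cAMP-d2 and anti-cAMP-cryptate; fluorescence was read after 1 h. Fifteen concentrations, triplicate.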

[6] = target: Thyrotropin receptor (Homo sapiens) (UniProt P16473); assay: qHTS assay to identify small molecule antagonists of the thyroid stimulating hormone receptor (TSHR) signaling pathway (AID 1259385; calls by dose curve; note: nearly all actives have a fitted effect of over 20% in size)
In short: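 TSHR-HEK293 cells were plated and held 18 h at 37C/5% CO2, then given compound plus Ro20-1724 and stimulated with TSH at 1.5 ng/mL final. After 30 min at room temperature, cAMP was detected with cAMP-d2/anti-cAMP-cryptate (1 h) by fluorescence.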

[7] = qHTS assay to identify small molecule agonists of the estrogen receptor alpha (ER-alpha) signaling pathway in the presence of an antagonist - cell viability counter screen (AID 1259386);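 note: series mostly up to about 92 µM; cells exposed to compounds for 22 h at 37 °C before the viability read; nearly all actives have a fitted effect of over 30% in size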
In short: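 Cell viability in VM7Luc4E2 cells (endogenous full-length ER-alpha) measured by CellTiter-Fluor fluorescence in the same wells as the luciferase screen. Cells pre-cultured 5 days in charcoal-stripped serum, then treated 22 h with compounds at 15 concentrations plus 10.0nM ICI-182,780.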

[8] = target: Progesterone receptor (Homo sapiens) (UniProt P06401); assay: qHTS assay to identify small molecule agonists of the progesterone receptor (PR) signaling pathway (AID 1346784; calls by dose curve; note: nearly all actives have a fitted effect of over 30% in size)
In short: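 The screen uses PR-UAS-bla HEK 293T cells in charcoal-stripped serum (2%). Compounds are applied for 16 hr at 37C after a 6 hr pre-incubation, and reporter activity is detected with a FRET beta-lactamase substrate after 2 hr at room temperature.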

[9] = target: Progesterone receptor (Homo sapiens) (UniProt P06401); assay: qHTS assay to identify small molecule antagonists of the progesterone receptor (PR) signaling pathway (AID 1346795; active = well fitted inhibition curve with a large enough effect in the signal ratio in the repeat runs, not every such curve was filed as active; the % refers to the signal ratio)
In short: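 After 6 hr plating at 37C in 2% stripped-serum medium, PR-UAS-bla HEK293T cells got compounds, then 1 nM R5020. Sixteen hours later, LiveBLAzer substrate was applied for 2 hr at room temperature and fluorescence was recorded.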

[10] = qHTS assay to identify small molecule antagonists of the progesterone receptor (PR) signaling pathway - cell viability counter screen (AID 1346798); note: series mostly up to about 92 µM; nearly all actives have a fitted effect of over 50% in size
In short: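 Viability was determined by ATP-based luminescence (CellTiter-Glo) in PR-UAS-bla HEK293T cells cultured in 2% charcoal-stripped serum and incubated 16 hr with compounds under R5020 stimulation.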

[11] = qHTS assay to identify small molecule agonists of the progesterone receptor (PR) signaling pathway - cell viability counter screen (AID 1346799; calls by dose curve; note: nearly all actives have a fitted effect of over 45% in size)
In short: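 Viability was scored by ATP luminescence (CellTiter-Glo, 30 min, room temperature) in the same wells used for the reporter readout, after 16 hr compound exposure of PR-UAS-bla HEK293T cells.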

[12] = qHTS assay to identify small molecule antagonists of the TGF-beta/Smad signaling pathway - cell viability counter screen (AID 1346824); note: nearly all actives have a fitted effect of over 50% in size
In short: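 SBE-bla HEK 293T cells were plated overnight at 37 C, then given compounds in DMSO plus TGF-beta1 (added as 0.25 ng/mL solution) for 5 hr. After the bla read, CellTiter-Glo was added to the same wells and luminescence read after 30 min at room temperature.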

[13] = qHTS assay to identify small molecule agonists of the TGF-beta/Smad signaling pathway - cell viability counter screen (AID 1346829); note: top concentration of the series differs between compounds; nearly all actives have a fitted effect of over 45% in size
In short: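 Luminescence from CellTiter-Glo, read after a 30 min room-temperature incubation, gives cell viability of SBE-bla HEK 293T cells treated 5 hr with compounds at 37 C.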

[14] = qHTS assay to identify small molecule agonists of the TGF-beta/Smad signaling pathway (AID 1346859; active = well fitted activation curve with a large enough effect in the signal ratio in the repeat runs, not every such curve was filed as active; the % refers to the signal ratio; note: series mostly up to about 77 µM)
In short: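 Dual-wavelength fluorescence (460/530 nm emission) quantified beta-lactamase expression under the Smad binding element in HEK 293T cells following 5 hr compound treatment at 37 C.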

[15] = target: Thyrotropin-releasing hormone receptor (Homo sapiens) (UniProt P34981); assay: qHTS assay to identify small molecule antagonists of the thyrotropin-releasing hormone receptor (TRHR) signaling pathway (AID 1346877; active = well fitted inhibition curve with a large enough effect in the repeat runs, not every such curve was filed as active; note: series mostly up to about 51 µM)
In short: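 TRHR-expressing HEK293 cells loaded with calcium dye for 2 h at 37 C; compounds pre-incubated 5 min at room temperature before TRH challenge at 1 nM final. Intracellular calcium fluorescence read kinetically for 3 min; 15 concentrations in triplicate.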

[16] = target: Thyrotropin-releasing hormone receptor (Homo sapiens) (UniProt P34981); assay: qHTS assay to identify small molecule agonists of the thyrotropin-releasing hormone receptor (TRHR) signaling pathway (AID 1346891; calls by dose curve; note: series mostly up to about 58 µM)
In short: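 Kinetic fluorescence (3 min, 1 s intervals) reported intracellular calcium after compound transfer onto TRHR-Hek293 cells pre-loaded with dye for 2 h at 37 °C.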

[17] = qHTS assay to identify small molecule agonists of the estrogen receptor beta (ER-beta) signaling pathway - cell viability counter screen (AID 1259380); note: nearly all actives have a fitted effect of over 30% in size; note: potency is the fitted concentration of half-maximal effect
In short: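 ER-beta-UAS-bla HEK293T cells in medium with 2% charcoal-stripped FBS, pre-incubated 6 hr, then treated 16 hr at 37C. Cytotoxicity read in the same wells by CellTiter-Glo luminescence after 30 min at room temperature.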

[18] = target: Estrogen receptor beta (Homo sapiens) (UniProt Q92731); assay: qHTS assay to identify small molecule agonists of the estrogen receptor beta (ER-beta) signaling pathway (AID 1259377; active = well fitted activation curve with a large enough effect in the signal ratio in the repeat runs, not every such curve was filed as active; the % refers to the signal ratio)
In short: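 Measured by fluorescence intensity from a B/G FRET beta-lactamase substrate (2 h, room temperature) in ER-beta-UAS-bla HEK293T cells treated with DMSO-dissolved compounds for 16 hr at 37C and 5% CO2.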

[19] = target: Estrogen receptor beta (Homo sapiens) (UniProt Q92731); assay: qHTS assay to identify small molecule antagonists of the estrogen receptor beta (ER-beta) signaling pathway (AID 1259378; active = well fitted inhibition curve with a large enough effect in the signal ratio in the repeat runs, not every such curve was filed as active; the % refers to the signal ratio)
In short: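 ER-beta-UAS-bla HEK293T (GripTite) cells in 2% charcoal-stripped FBS medium were preincubated 6 hr at 37C, dosed with compound, then stimulated with 1 nM E2 (final) for 16 hr; beta-lactamase reporter read by B/G FRET fluorescence after 2 hr substrate loading.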

[20] = target: Androgen receptor (Homo sapiens) (UniProt P10275); assay: qHTS assay to identify small molecule agonists of the androgen receptor (AR) signaling pathway in the presence of an antagonist (AID 1259381; calls by dose curve; note: nearly all actives have a fitted effect of over 15% in size)
In short: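 MDA-kb2 cells carrying MMTV-luciferase (AR/GR responsive), 3,000 cells/well, co-treated with 3.0 uM nilutamide final. Compounds at 15 concentrations, 16 hr at 37C without CO2. Luciferase luminescence read after 30 min with ONE-Glo.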

Measured: Potency

Chain of Thyrotropin receptor (Homo sapiens) (P16473 whole entry, looked up): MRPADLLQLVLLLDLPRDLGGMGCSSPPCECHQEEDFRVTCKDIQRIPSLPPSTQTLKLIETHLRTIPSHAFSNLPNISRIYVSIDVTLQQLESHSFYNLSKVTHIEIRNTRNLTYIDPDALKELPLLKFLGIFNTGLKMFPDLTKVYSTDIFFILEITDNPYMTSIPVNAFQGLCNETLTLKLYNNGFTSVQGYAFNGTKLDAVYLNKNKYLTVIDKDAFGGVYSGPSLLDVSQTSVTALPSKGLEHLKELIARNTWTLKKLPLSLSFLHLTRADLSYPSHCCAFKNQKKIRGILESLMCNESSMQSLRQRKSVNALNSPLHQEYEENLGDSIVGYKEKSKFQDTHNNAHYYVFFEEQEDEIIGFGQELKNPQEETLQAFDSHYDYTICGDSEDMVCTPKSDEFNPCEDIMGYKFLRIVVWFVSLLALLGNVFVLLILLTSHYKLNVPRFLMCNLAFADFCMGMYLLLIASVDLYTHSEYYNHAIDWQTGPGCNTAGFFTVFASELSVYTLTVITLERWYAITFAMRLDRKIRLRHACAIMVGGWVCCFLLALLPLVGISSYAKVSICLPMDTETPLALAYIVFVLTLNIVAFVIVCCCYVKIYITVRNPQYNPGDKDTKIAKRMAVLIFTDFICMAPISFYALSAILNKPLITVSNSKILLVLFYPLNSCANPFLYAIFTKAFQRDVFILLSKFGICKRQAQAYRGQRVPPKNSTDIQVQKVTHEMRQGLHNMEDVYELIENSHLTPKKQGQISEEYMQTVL
Chain of Thyrotropin-releasing hormone receptor (Homo sapiens) (P34981 whole entry, looked up): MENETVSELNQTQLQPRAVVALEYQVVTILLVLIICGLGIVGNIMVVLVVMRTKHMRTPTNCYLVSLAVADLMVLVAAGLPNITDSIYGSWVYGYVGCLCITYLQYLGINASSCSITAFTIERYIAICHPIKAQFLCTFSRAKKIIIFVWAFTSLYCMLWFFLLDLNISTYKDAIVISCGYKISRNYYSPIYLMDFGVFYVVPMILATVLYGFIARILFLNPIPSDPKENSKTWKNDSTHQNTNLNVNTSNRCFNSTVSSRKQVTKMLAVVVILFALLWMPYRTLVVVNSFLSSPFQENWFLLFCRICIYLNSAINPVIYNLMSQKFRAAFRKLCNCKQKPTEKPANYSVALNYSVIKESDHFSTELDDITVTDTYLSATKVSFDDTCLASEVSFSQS
Chain of Estrogen receptor beta (Homo sapiens) (Q92731 whole entry, looked up): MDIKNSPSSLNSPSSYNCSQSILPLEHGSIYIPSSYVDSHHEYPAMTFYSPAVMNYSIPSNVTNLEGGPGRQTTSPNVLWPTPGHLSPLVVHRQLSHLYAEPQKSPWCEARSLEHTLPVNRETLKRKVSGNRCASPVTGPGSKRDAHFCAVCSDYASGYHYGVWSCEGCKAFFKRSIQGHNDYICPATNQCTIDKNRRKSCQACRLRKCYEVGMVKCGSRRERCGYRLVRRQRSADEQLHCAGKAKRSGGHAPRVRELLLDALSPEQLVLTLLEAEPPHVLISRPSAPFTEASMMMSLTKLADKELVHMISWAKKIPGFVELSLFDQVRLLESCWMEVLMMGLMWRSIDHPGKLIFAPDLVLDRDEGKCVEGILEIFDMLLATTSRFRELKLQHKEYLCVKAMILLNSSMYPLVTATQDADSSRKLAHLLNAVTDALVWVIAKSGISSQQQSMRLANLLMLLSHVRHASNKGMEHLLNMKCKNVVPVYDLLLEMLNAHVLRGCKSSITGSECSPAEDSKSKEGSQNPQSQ
Chain of Progesterone receptor (Homo sapiens) (P06401 whole entry, looked up): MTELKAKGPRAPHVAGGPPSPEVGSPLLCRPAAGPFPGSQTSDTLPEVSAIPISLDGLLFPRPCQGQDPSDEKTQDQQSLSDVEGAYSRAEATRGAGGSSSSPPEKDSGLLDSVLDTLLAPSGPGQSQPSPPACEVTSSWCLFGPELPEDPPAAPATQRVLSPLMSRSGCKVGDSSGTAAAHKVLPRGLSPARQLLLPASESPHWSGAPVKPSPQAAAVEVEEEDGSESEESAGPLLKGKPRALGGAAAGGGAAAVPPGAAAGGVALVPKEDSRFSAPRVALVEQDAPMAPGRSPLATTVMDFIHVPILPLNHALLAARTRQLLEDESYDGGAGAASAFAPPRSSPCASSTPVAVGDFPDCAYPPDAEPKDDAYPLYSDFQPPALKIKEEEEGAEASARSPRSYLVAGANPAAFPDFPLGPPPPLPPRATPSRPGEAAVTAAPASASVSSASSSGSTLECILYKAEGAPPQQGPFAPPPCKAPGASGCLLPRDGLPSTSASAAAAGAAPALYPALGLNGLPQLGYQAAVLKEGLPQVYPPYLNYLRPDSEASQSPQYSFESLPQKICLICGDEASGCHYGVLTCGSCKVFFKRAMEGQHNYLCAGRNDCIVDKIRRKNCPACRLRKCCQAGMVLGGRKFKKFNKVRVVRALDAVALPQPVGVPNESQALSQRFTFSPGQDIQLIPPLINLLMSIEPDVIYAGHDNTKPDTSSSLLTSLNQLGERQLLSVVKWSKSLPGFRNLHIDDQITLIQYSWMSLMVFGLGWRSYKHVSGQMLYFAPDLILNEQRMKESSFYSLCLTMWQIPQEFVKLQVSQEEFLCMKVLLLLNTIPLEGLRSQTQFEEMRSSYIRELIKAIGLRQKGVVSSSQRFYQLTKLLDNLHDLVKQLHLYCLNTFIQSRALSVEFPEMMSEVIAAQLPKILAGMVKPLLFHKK
Chain of Estrogen receptor (Homo sapiens) (P03372 whole entry, looked up): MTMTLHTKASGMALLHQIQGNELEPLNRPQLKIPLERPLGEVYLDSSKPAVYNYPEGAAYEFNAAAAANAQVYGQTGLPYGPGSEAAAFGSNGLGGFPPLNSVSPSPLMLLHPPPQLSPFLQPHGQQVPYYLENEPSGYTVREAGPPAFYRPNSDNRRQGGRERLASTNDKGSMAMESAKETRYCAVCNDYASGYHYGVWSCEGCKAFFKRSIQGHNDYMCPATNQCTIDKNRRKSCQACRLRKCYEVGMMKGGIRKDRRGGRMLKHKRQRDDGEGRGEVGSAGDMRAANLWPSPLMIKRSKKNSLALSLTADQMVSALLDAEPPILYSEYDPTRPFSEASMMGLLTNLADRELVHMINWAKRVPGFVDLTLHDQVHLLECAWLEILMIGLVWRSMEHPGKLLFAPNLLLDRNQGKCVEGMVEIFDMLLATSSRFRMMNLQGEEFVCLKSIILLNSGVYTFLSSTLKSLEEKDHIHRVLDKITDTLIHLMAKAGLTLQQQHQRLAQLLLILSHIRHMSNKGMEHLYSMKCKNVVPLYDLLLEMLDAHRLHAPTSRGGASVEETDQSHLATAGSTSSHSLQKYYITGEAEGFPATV
Chain of Androgen receptor (Homo sapiens) (P10275 whole entry, looked up): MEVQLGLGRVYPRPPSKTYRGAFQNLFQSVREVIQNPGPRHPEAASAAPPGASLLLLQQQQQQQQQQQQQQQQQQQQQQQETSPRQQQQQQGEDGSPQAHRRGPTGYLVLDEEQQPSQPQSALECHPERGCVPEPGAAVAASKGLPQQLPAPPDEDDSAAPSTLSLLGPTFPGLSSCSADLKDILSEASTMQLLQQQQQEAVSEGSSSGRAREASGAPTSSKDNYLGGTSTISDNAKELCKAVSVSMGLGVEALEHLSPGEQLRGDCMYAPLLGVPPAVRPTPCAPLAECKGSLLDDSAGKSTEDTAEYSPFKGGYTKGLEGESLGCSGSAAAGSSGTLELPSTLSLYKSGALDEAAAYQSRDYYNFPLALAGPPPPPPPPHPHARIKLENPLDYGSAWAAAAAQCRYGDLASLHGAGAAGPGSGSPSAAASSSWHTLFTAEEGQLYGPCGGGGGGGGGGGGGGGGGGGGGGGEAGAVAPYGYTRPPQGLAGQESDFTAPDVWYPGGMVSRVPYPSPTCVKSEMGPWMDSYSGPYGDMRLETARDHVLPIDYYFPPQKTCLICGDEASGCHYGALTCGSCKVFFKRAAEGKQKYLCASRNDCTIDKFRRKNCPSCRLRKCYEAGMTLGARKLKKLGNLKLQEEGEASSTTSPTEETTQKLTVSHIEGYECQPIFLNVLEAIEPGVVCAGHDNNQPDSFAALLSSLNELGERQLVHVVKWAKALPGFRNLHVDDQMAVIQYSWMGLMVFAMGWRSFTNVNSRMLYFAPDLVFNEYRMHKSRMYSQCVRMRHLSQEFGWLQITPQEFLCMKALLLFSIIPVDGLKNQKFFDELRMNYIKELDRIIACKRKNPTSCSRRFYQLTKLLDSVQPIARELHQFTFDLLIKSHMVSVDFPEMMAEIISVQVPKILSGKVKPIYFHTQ

CC/C=C\CCOC(=O)CCCCC
inactive: [1] | [2] | [3] | [4] | [5] | [6] | [7] | [8] | [9] | [10] | [11] | [12] | [13] | [14] | [15] | [16]

CN1C(=O)CC(c2ccccc2)C1=O (stereo not drawn)
inactive: [1] | [2] | [17] | [3] | [5] | [6] | [7] | [9] | [10] | [11] | [12] | [13] | [14]

COc1ccc2nc(NC(=O)Nc3ccccc3)sc2c1
inactive: [1] | [2] | [5] | [6] | [7] | [8] | [10] | [11] | [12] | [13] | [14] | [15] | [16]
active: [17] 10.6 µM

CN(CCCN1c2ccccc2CCc2ccccc21)CC(=O)c1ccc(Cl)cc1
inactive: [2] | [4] | [5] | [6] | [10] | [11] | [12] | [13] | [14] | [15] | [16]
active: [1] 26.6 µM

O=C1CCCCC1C1CCCCC1 (stereo not drawn)
inactive: [1] | [2] | [3] | [4] | [5] | [6] | [7] | [10] | [11] | [12] | [13] | [14] | [15] | [16]

c1ccc(CN(CC2=NCCN2)c2ccccc2)cc1
inactive: [18] | [19] | [2] | [17] | [3] | [4] | [5] | [6] | [7] | [10] | [11] | [12] | [13] | [14]

CC(C)C(=O)OCC(C)(C)C(O)C(C)C (stereo not drawn)
inactive: [19] | [2] | [17] | [3] | [4] | [5] | [6] | [7] | [11] | [12] | [13] | [14] | [15] | [16]

Cc1ccsc1C(=CCCN1CCC[C@@H](C(=O)O)C1)c1sccc1C
inactive: [19] | [2] | [17] | [20] | [3] | [4] | [5] | [6] | [7] | [8] | [9] | [10] | [11] | [12] | [13] | [14]

CNCCC(Oc1ccccc1OC)c1ccccc1 (stereo not drawn)
inactive: [19] | [2] | [17] | [3] | [4] | [5] | [6] | [7] | [9] | [10] | [12] | [13] | [14] | [15] | [16]
